# Assay results from the supplement of paper PMC10681739.
# Key:
# [1] = target: T1, ETS1 (UniProt P14921); experiment: ETS1 binding intensity (PBM fluorescence), ETS1 alone (arbitrary fluorescence units); higher = stronger binding; conditions: ETS1 concentration 1 nM; RUNX1 concentration 0 nM
# T1 sequence: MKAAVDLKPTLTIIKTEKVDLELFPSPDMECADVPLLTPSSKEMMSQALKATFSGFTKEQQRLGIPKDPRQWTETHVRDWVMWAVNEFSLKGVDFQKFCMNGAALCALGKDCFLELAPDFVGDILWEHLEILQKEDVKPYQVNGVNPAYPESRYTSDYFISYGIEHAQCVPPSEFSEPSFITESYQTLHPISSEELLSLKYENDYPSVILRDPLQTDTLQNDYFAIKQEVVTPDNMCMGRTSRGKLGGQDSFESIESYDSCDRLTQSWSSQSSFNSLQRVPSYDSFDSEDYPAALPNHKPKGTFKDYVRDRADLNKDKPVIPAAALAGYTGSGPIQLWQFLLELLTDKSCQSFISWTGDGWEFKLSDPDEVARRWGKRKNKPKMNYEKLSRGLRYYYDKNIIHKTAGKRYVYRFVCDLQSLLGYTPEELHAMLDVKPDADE
# [2] = target: RUNX1 (UniProt Q01196); experiment: RUNX1 binding intensity (PBM fluorescence), RUNX1 alone (arbitrary fluorescence units); higher = stronger binding; conditions: RUNX1 concentration 2 nM; ETS1 concentration 0 nM
# Experimental: (§1)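 Cooperative gcPBM on 36-bp genomic probes with neighbouring ETS1 and RUNX1 sites. Recombinant human RUNX1 (2 nM) was incubated alone or with ETS1 (25 nM) and detected with anti-RUNX1 antibody plus Alexa488 secondary. Values are medians over 4 replicate spots; the RUNX1+ETS1 data were normalised to the RUNX1-only data. The probes sit in constant array flanks that are not printed.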
# [3] = target: T1, ETS1; experiment: ETS1 binding intensity (PBM fluorescence) in presence of RUNX1, normalised to ETS1-only experiment (arbitrary fluorescence units); higher = stronger binding; conditions: ETS1 concentration 1 nM; RUNX1 concentration 25 nM
# [4] = target: RUNX1 (UniProt Q01196); experiment: RUNX1 binding intensity (PBM fluorescence) in presence of ETS1, normalised to RUNX1-only experiment (arbitrary fluorescence units); higher = stronger binding; conditions: RUNX1 concentration 2 nM; ETS1 concentration 25 nM
# Experimental: as §1
# 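Wherever RUNX1 binding intensity (PBM fluorescence) in presence of ETS1, normalised to RUNX1-only experiment is given: Full-length recombinant human ETS1 or RUNX1 bound to double-stranded 36-bp genomic probes on microarrays, detected by protein-specific primary antibody and Alexa488 secondary, spot fluorescence as median of four replicate spots.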
# 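Wherever RUNX1 binding intensity (PBM fluorescence), RUNX1 alone is given: Full-length recombinant human RUNX1 bound to double-stranded 36-bp genomic probes on a high-density microarray, scored as Alexa488 fluorescence per spot via anti-RUNX1 antibody, median of four replicate spots.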
# Sequence of RUNX1 (Q01196 whole entry): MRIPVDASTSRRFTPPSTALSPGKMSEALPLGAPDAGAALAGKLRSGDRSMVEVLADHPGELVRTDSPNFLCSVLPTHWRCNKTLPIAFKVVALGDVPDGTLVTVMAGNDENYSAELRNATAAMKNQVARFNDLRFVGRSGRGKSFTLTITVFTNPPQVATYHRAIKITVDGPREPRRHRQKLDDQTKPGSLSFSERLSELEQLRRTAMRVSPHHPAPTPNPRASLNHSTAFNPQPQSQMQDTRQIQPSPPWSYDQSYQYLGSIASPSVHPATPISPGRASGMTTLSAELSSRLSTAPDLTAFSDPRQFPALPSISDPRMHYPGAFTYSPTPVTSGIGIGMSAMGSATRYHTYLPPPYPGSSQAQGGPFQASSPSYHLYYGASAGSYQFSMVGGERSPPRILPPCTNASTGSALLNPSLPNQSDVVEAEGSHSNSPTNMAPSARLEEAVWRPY
Sequence,ETS1 binding intensity [1],RUNX1 binding intensity [2],ETS1 binding intensity [3],RUNX1 binding intensity [4]
CTTAGTGGGGCAGGATGTGGTCAGGGAAGCTGATCT,4440,836,29900,7670
GGAATTTCTTTTTCCGGTCCCGCAGGGTCAGCTGAG,1240,735,1520,1750
TACACTCCCACATCCGCTGCGGCGCAACTCACAACA,969,1020,1260,6980
TGCCTTCTACTCCGGAACTCAGACCGCTGCCTTCTA,759,1090,979,946
GTTTAACAGGAAACCCTGCAGACCACAGGTTCTGTC,1220,807,3630,1680
AAAAGGCACCAGGAAATGACAGCACCGCAGCACGCC,1290,717,2020,871
AGGCAAACTACAGGAAGATCCTGCCCGCAACTTGGT,454,785,2160,931
GCCGTCACTTCCGTCATTCAAACCGCCCGCCAATGG,823,1050,1160,2520
GATACCCAGCCAGCGGAAGTGCGGTTAACTGCCCGA,4460,4990,18400,11100
GAGGAGATTTCCGGCCCCCATCCCCGCAGCGACCTT,1690,762,1990,1820
TGGTGCCAAACATCCGCTAGCCACAGAAAAACCGAC,778,826,1170,1640
CCATTCACGGGCTTCCGCGGTGTCCCCACCCCCTAA,724,1080,760,1160
GCCCCAGCGTTTCCTCTTACCCACAATGCCCCGCCC,794,1510,869,2330
GAAACCGGAAGCGGCGGCTGTCCGCGGTGCCGGCTG,5800,717,6810,1550
